These results are taken from PubChem BioAssay (NCATS).

Inconclusive results are not listed. A number with no mark means an inactive call. Calls of active or inactive are those of the source. Calls follow the shape of the dose curve; as a rule, active = well fitted inhibition curve with a large enough effect; inconclusive = small, poorly fitted or top-dose-only effect; inactive = flat fitted curve, though single readings scatter.

One test relates to CRL-7250. In words: Cytotoxic Profiling of Annotated Libraries Using Quantitative High-Throughput Screening (AID 1296008). Also: potency is read from the fitted curve at half-maximal effect. As to max response: % is scaled to controls: 0 for no effect and ±100 for the full control effect. The settings on record: Five cell lines viability, CellTiter-Glo ATP luminescence, 48-72 h; max response: active compounds read low. The procedure, abridged:
(§1)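 Cytotoxicity was measured as CellTiter-Glo ATP luminescence, read after 10 min at room temperature. Compound treatment of the cells lasted 48 or 72 hr at 37 degrees Celsius in a qHTS format.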

A further test relates to HEK293. The description is as above. The settings on record: Five cell lines viability, CellTiter-Glo ATP luminescence, 48-72 h; max response: active compounds read low. The procedure, abridged: as §1
Test [1] deals with HaCat. Described as above. The settings on record: Five cell lines viability, CellTiter-Glo ATP luminescence, 48-72 h; max response: active compounds read low. A digest of the protocol:
as §1
(In general: Cellular ATP, detected with luciferase, serves as a proxy for viable cell number.)

The next test relates to KB-3-1. The description is as above. The settings on record: Five cell lines viability, CellTiter-Glo ATP luminescence, 48-72 h; max response: active compounds read low. A digest of the protocol:
as §1

Test [2] deals with NIH3T3. Described as above. The settings on record: Five cell lines viability, CellTiter-Glo ATP luminescence, 48-72 h; max response: active compounds read low. A digest of the protocol:
as §1

The test system of test [3] is NIH3T3. The test is described as follows: qHTS assay to identify novel small-molecules to repurpose for Merkel cell carcinoma treatment (AID 1296009). The settings on record: MCC and control cell lines, CellTiter-Glo viability, 72 h; at 44.8 µM (top of the series) unless noted. A digest of the protocol: (§2)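 Cell viability measured by CellTiter-Glo following 72 hr compound treatment at 37 degree celsius, with NPC and MIPE libraries tested in 8- and 11-point concentration series.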

Test [4] relates to HACAT. The description is as above. The settings on record: MCC and control cell lines, CellTiter-Glo viability, 72 h; at 44.8 µM (top of the series) unless noted. A digest of the protocol:
as §2
Also: nearly all actives have a fitted effect of over 60% in size.

Turning to `O=C(OCc1ccccc1O[C@@H]1O[C@H](CO)[C@@H](O)[C@H](O)[C@H]1O)C1(O)C=CCCC1O` (stereo partly drawn), the max response in the test on CRL-7250 is 3.78%; in the test with HEK293, 2.2%; in the test on HaCat [1] it was -2.8%; with KB-3-1 it was 5.3%. For the same compound, the compound was classed as inactive in the test with NIH3T3 [2]. Further, the outcome with NIH3T3 [3] was “inactive [at 17.4 µM]”.

For `CCNC(=O)OC1CCN(c2nncc3cc(OC)c(OC)cc23)CC1`, the max response with CRL-7250 is -1.25%; with HEK293, 2.54%; in the test on HaCat [1], -16.1%. Moreover, the call in the test with KB-3-1, with NIH3T3 [2] and with NIH3T3 [3] was inactive.

With `C=CC(C)(O)CC/C=C(\C)C(=O)O[C@@H]1[C@@H](O)[C@H](OC(C)(C=C)CC/C=C(\C)C(=O)O)O[C@H](CO)[C@H]1OC(=O)/C(C)=C/CCC(C)(O)C=C` (stereo partly drawn), the compound was classed as inactive with CRL-7250, with KB-3-1 and with NIH3T3 [2]. The max response in the test on HEK293 was -0.372%; in the test with HaCat [1], -21.2%. For the same compound, the outcome in the test with NIH3T3 [3] is “inactive [at 17.4 µM]”.

Take `Cc1cn2cc(CC(=O)N3CCC4(CC3)CN(Cc3ccc(-n5nccn5)cc3Cl)C4)nc2s1`: the max response with CRL-7250 is 2.68%; with HaCat [1] it was 2.32%; in the test with KB-3-1, 0.0455%. Besides, the Potency in the test with HEK293 was 16.4 µM (active). Besides, the compound was called inactive with NIH3T3 [2] and in the test with NIH3T3 [3].

For `COC(=O)C[C@@H]1C(C(=O)O)=CO[C@@H](O[C@@H]2O[C@H](CO)[C@@H](O)[C@H](O)[C@H]2O)/C1=C\COC(=O)/C=C/c1ccc(O)c(OC)c1`, the max response in the test on CRL-7250 was 2.29%; in the test with HEK293, -2.42%; with HaCat [1], -1.38%. Further, the compound was classed as inactive in the test with KB-3-1 and in the test on NIH3T3 [2]. For the same compound, the outcome in the test with NIH3T3 [3] is “inactive [at 17.4 µM]”.

As to `CC1=C2C(=O)C=C(CO)C2C2OC(=O)C(CS(=O)(=O)O)C2C(OC(=O)Cc2ccc(O)cc2)C1` (stereo not drawn), the compound was classed as inactive with CRL-7250 and in the test with NIH3T3 [2]. For the same compound, the figures for the max response with HEK293, in the test on HaCat [1] and in the test on KB-3-1 were -5.22%, -1.36% and -6.7%, respectively. Also, the outcome with NIH3T3 [3] was “inactive [at 17.4 µM]”.

With `CC1(O)CCC2C(C3C1CCC3(C)O)C2(C)C` (stereo not drawn), the max response was 3.06% in the test with CRL-7250, 0.939% with HEK293, 2.93% with HaCat [1] and 7.36% with KB-3-1. Moreover, the result in the test on NIH3T3 [2] and in the test with NIH3T3 [3] was inactive.

Consider `C[C@]12CCC[C@](C)(C(=O)O)C1CCC13CC(CO)C(CCC12)C3` (stereo partly drawn), for which the max response with CRL-7250 was -1.66%; in the test with HEK293, 2.28%; in the test on HaCat [1], -11.1%; in the test with KB-3-1, 8.03%. The compound was classed as inactive in the test with NIH3T3 [2] and in the test on NIH3T3 [3].

In the case of `N[C@@H](CCNCc1ccc(Cl)cc1)C(=O)N1CCCCC1`, the result with CRL-7250, in the test with HaCat [1] and with HACAT [4] was inactive. For the same compound, the max response in the test on KB-3-1 is 7.85%; with NIH3T3 [2], -2.5%.

For `Cc1ncc(Cl)cc1NCc1ccc(C(=O)NC(CC2CCCC2)C(=O)NC2CC2)s1` (stereo not drawn), the result in the test with CRL-7250, in the test with NIH3T3 [2] and with NIH3T3 [3] was inactive. The max response in the test on HEK293 was -15.8%; in the test with HaCat [1] it was -11.9%; in the test with KB-3-1, -1.73%.

For the compound `O=C(N[C@H](Cc1ccccc1)C(=O)O)c1sc2cc(F)ccc2c1Cl`, the figures for the max response in the test with CRL-7250, in the test with HEK293 and in the test with HaCat [1] were 2.45%, -2.83% and -0.292%, respectively. The call in the test with KB-3-1, in the test with NIH3T3 [2] and in the test with NIH3T3 [3] was inactive.

On to `COc1ccc(/C=C/C(=O)O[C@@H]2[C@@H](OC(C)=O)[C@@H](OC(C)=O)[C@H](O[C@H]3[C@@H]4C=CO[C@@H](O[C@@H]5O[C@H](CO)[C@@H](O)[C@H](O)[C@H]5O)[C@@H]4[C@@]4(CO)O[C@@H]34)O[C@H]2C)cc1`, for which the call in the test on CRL-7250 and in the test with NIH3T3 [2] was inactive. For the same compound, the max response with HEK293 was -1.95%; in the test on HaCat [1] it was 0.723%; in the test on KB-3-1, 2.76%. The outcome with NIH3T3 [3] is “inactive [at 17.4 µM]”.

As to `Cc1ccc2[nH]c(=O)c(C3=NN(C(=O)CCC(=O)O)C(c4ccc(Br)cc4)C3)c(-c3ccccc3)c2c1` (stereo not drawn), the max response is 0.735% in the test with CRL-7250, 1.24% in the test on HEK293, -0.37% with HaCat [1] and 4.72% in the test on KB-3-1. Besides, the call in the test on NIH3T3 [2] and in the test on NIH3T3 [3] was inactive.

With `C=C1CCC2C(C)(C)CC(O)CC2(C)C1CCC(C)CCOC(=O)CCC(=O)O` (stereo not drawn), the max response with CRL-7250 is -28.7%; in the test with HEK293 it was -12.9%; with HaCat [1] it was -1.5%; in the test with KB-3-1, -6.16%. Besides, in the test on NIH3T3 [2], the call was inactive. In addition, the outcome with NIH3T3 [3] was “inactive [at 17.4 µM]”.
